Measurements: PubChem BioAssay AID977628 (Broad Institute, 2014)
Fewer than 10 of roughly 1,900 compounds were called active. Another 20% or so got no clear call; they are omitted.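 The calls were made as follows: active = compound lowering the normal-ribosome reporter at least twice as much as the humanized-ribosome reporter, growth loss under a set limit; inconclusive = no clear call, values can overlap the other calls; inactive = the rest.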 A selection follows.

Experiment: growth of wild-type and h24-humanized E. coli strains – h24 mutant RFP vs wild-type GFP, cherry-pick, dose response (AID 977628)
Settings: E. coli WT GFP strain growth, fluorescence, 24 h; series mostly up to 50 µM; activity change, negative = inhibition: at the top concentration

Activity change, negative = inhibition, inactive:
CCn1c(NC(=O)c2nn(C)cc2Br)nc2ccccc21 -2.68
Cc1ccc(C(=O)NCC(=O)OCC(=O)Nc2cccc(S(=O)(=O)N3CCCC3)c2)cc1C -14.5
O=C(NCCc1ccccc1)c1cccc(NC(=O)c2ccccc2)c1 -14
CNC(=O)c1ccsc1NC(=O)c1ccc(S(=O)(=O)N2CCc3ccccc32)cc1 -16.9
O=C(N[C@@H](Cc1ccccc1)C(=O)OCc1ccccc1)c1nc[nH]c1C(=O)NC1CCNCC1 -13.3
COc1ccccc1N1CCN(Cc2ccc(OC)c3ccccc23)CC1 -11.9
Cc1n[nH]c(C)c1S(=O)(=O)N1CCCC(C(=O)Nc2ccc(Br)cc2)C1 (stereo not drawn) -11.2
COc1ccccc1CC(=O)NCCc1c[nH]c2ccccc12 -8.31
CC(=O)Nc1ccc(CNc2nc(NCCN(C)C)nc3cc(-c4ccccc4)sc23)cc1 3.84
CC1CCCC(NC(=O)COC(=O)[C@@H]2CC(O)CN2S(=O)(=O)c2ccc3c(c2)OCCO3)C1C (stereo partly drawn) -10.7
CCc1cc2cc(OC)ccc2nc1SCC(=O)Nc1cc(OC)c(OC)cc1C(=O)O -9.76
Cc1ccc2c(N)c(C(=O)c3ccccc3)sc2n1 -5.41
COc1ccc(C2=NN(C(=O)c3cccnc3)C(c3ccccc3)C2)cc1 (stereo not drawn) -5.27
Cc1ccc(-c2c[n+](CC(=O)Nc3ccccc3)c3n2CCC3)cc1 -6.55
Cc1ccc(OCCCC(=O)NC(C)c2ccccc2)c(C)c1 (stereo not drawn) -8.4
O=C(NCc1ccc2c(c1)OCO2)c1sccc1Br -4.39
Cc1cccc(NC(=O)c2nc(S(=O)(=O)Cc3ccccc3)ncc2Cl)c1 6.25
Cn1cc(CCC(=O)NCc2ccc3c(c2)OCO3)c2ccccc21 -5.07
Cc1ccc(S(=O)(=O)NC(C)C(=O)NCc2ccc(Cl)cc2)cc1 (stereo not drawn) -9.27
CCc1c(N=O)c(-c2ccccc2)n(O)[n+]1[O-] -8.37
COc1ccc2c(c1)c1ncn(Cc3ccccn3)c(=O)c1n2C -10.3
O=C(c1cccc(F)c1)N1CCN(c2ccc([N+](=O)[O-])c3cccnc23)CC1 -8.81
C[C@@H]1CN([C@@H](C)CO)C(=O)c2cc(NS(=O)(=O)c3ccccc3)ccc2O[C@@H]1CN(C)Cc1ccc(C(=O)Nc2ccccc2N)cc1 1.48
